Bioassay records as filed in PubChem.
TRHR enhancer = qHTS for Small Molecule Agonists and Allosteric Enhancers of Human TRH Receptor: Primary Screen for Enhancers. Thyrotropin-releasing hormone receptor (Homo sapiens), P34981. TRHR cells, fluo-8 calcium fluorescence, EC20 TRH enhancement. enhancement, % at 2 µM. hit rate 0.66% among 360,000. AID 493056, 2011; in the data active = enhancement above about 30%
Target sequence (P34981 whole entry, looked up): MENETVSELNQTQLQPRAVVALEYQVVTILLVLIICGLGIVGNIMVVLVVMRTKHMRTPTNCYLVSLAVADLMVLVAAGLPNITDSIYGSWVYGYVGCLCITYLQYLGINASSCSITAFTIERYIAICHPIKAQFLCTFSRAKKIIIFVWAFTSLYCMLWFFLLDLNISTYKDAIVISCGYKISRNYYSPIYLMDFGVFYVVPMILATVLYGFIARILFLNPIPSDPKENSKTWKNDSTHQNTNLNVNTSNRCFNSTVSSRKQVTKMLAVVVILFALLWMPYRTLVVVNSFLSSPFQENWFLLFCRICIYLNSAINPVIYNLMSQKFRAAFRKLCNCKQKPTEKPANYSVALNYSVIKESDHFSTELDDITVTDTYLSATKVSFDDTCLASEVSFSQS
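TRHR-expressing cells loaded with fluo-8 calcium dye were read kinetically (ex 480/em 530) during compound addition, then stimulated with an EC20 of TRH (10 nM final). Enhancement of the Gq-mediated intracellular calcium response was scored.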
D1 agonist = Allosteric Agonists of the Human D1 Dopamine Receptor: qHTS. activation, % at 2 µM. D(1A) dopamine receptor (Homo sapiens), P21728. HEK293 T-REx D1 cells, calcium flux, agonist mode. hit rate 1% among 360,000
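Tetracycline-induced HEK293 TREx D1 cells, force-coupled to calcium signalling, were dye-loaded with a no-wash calcium kit. Compound was pin-added after a 10 s baseline. Fluorescence was read kinetically at 1 cycle/s for 180 s, with calcium rises flagged as agonism.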
D1 potentiator = Potentiators of Human D1 Dopamine Receptor: qHTS; D(1A) dopamine receptor (Homo sapiens), P21728; HEK293 TREx D1 cells, calcium flux, dopamine EC20 potentiation; potentiation, % at 10 µM; hit rate 0.036% among 360,000; AID 504651, 2011; in the data active = potentiation above about 30%
D1 antagonist = Antagonist of Human D 1 Dopamine Receptor: qHTS; HEK293 TREx D1 cells, calcium flux, dopamine EC80; stronger effect = lower value; hit rate 3.2% among 360,000; AID 504652, 2011; activity change, negative = inhibition, % at 10 µM; D(1A) dopamine receptor (Homo sapiens), P21728; in the data active = activity change below about -30%
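Cells carrying a force-coupled, tetracycline-inducible human D1 receptor report calcium flux. Each well gets a 10 s baseline, compound with 180 s monitoring, then an EC80 dopamine stimulus with a second 180 s kinetic read.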
TRHR ag = qHTS for Small Molecule Agonists and Allosteric Enhancers of Human TRH Receptor: Primary Screen for Agonists. TRHR cells, calcium flux fluo-8, FDSS agonist mode. hit rate 0.18% among 360,000. Thyrotropin-releasing hormone receptor (Homo sapiens), P34981. AID 493084, 2011. activation, % at 2 µM
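Read-out: compound-evoked intracellular calcium rise in TRHR cells, fluo-8 dye, kinetic FDSS fluorescence at 1 s/cycle following a 10-cycle baseline. Cells cultured overnight before dye loading (30 min–1.5 h, RT).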
Numbers stand for hits; . = inactive; / = not tested or not shown. This is a sample that favours compounds with a hit; in the whole collection about 4.6% have one here. Rule as the data show it, unless noted: active = activation above about 30%; inactive = the rest.

SMILES	TRHR enhancer	D1 agonist	D1 potentiator	D1 antagonist	TRHR ag
COc1ccc(C2CC(=O)c3cnc4c(-c5ccccc5)c(C)nn4c3C2)c(OC)c1 (configuration not stated)	.	.	.	.	.
CC(C)(C)OC(=O)NCCc1nnc(SCc2ccccc2Cl)o1	.	.	.	-30	.
Brc1ccc(-c2ccc(CNCCSc3nnnn3-c3ccccc3)o2)cc1	.	.	.	.	.
CCOc1cc(CNCc2cccnc2)ccc1OCC(=O)NC(C)(C)C	36	.	.	.	.
Cc1ccc(-c2c(C(=O)N3CCN(c4cccc(C)c4)C(C)C3)oc(=O)c3ccccc23)cc1 (configuration not stated)	.	.	.	-37	.
O=S(=O)(Nc1ccccc1O)c1cccc2cccnc12	.	.	.	-34.7	.
COc1ccccc1NC(=O)Cn1c2ccccc2c2nc3n(c(=O)c21)CCS3	.	.	.	-44	.
Cn1nc(C(=O)N2CCN(c3ccccc3F)CC2)c2c1-c1ccccc1SC2	.	.	.	-35	.
CN(CCOc1ccc(Cl)cc1)C(=O)C1CCN(C(=O)c2ccc(F)cc2)CC1	.	.	.	-33	.
CC(C)Oc1ccc(CNC(=O)CCn2c(=O)c3cccn3c3ccc(F)cc32)cc1	.	.	.	.	.
CCn1c2ccccc2c2nnc(SCC(=O)Nc3ccccc3OC)nc21	.	.	.	-33	.
Cc1ccc2c(CC(=O)N3CCN(c4cccc(Cl)c4)CC3)coc2c1	.	.	.	.	.
Cc1ccc(-c2nn(-c3ccccc3)cc2C2CC(c3cccs3)=NN2C(=O)CCCC(=O)O)cc1 (configuration not stated)	.	.	.	.	.
COc1cccc(CCN2CCC(CNS(=O)(=O)c3cc(-c4cc(C)no4)ccc3C)CC2)c1	.	.	.	-54.9	.
Cc1ccc(-c2nnc(Nc3cccc(Br)c3)c3ccccc23)cc1S(=O)(=O)N1CCN(C)CC1	.	.	.	.	.
COc1cccc(Oc2ccc(S(=O)(=O)N3CCCC3)cc2[N+](=O)[O-])c1	31.8	.	.	.	.
O=C(NCCC(=O)N1CCN(c2ncccn2)CC1)c1ccccc1	.	.	.	-33	.
CCS(=O)(=O)C1=NN2C(=N)/C(=C\c3ccc(OC(=O)c4ccco4)c(OC)c3)C(=O)N=C2S1	.	.	.	-33	.
COc1ccc(-c2nsc(NC(=O)COc3ccc(C)c(C)c3)n2)cc1	.	.	.	.	.
Cc1ccc(CNCc2cccn2-c2nnc(N3CCCC3)s2)cc1	.	.	.	.	.
CC(C)(C)NC(=O)NC(=O)COC(=O)c1cccc(F)c1	.	.	.	.	.
O=C(c1nc2n(n1)C(c1ccc(Cl)cc1)C=C(c1ccccc1)N2)N1CCOCC1 (configuration not stated)	.	.	.	.	33
COc1ccc(-c2noc(N3CCC(C(=O)N4CCN(c5cccc(C)c5C)CC4)CC3)n2)cc1	.	.	.	.	.
Cc1cccc(S(=O)(=O)N2CCN(Cc3ccc4c(c3)OCO4)CC2)c1	.	.	.	-34	.
Cc1ccc(N2C(=O)c3oc4cc(C)c(C)cc4c(=O)c3C2c2cccc(O)c2)nc1 (configuration not stated)	.	.	.	.	.
SMILES	TRHR enhancer	D1 agonist	D1 potentiator	D1 antagonist	TRHR ag
COc1ccc(/C=C\c2onc(C)c2S(=O)(=O)N2CCC(C(=O)Nc3ccc(C)cc3C)CC2)cc1	.	.	.	.	.
COc1cccc(C(=O)NCC(=O)OCC(=O)C(C)(C)C)c1	.	.	.	.	.
N#CC(C#N)=C1C=C2C=C(N3CCCCC3)CCC2CC1 (configuration not stated)	.	671.3	.	.	248.7
Cc1ccc(NC(=O)Cc2sc(C)nc2-c2ccc(C)cc2)cc1	.	.	.	-35	.
CCCCCCC(C)n1[nH]c(=O)cc1N (configuration not stated)	.	.	.	-32	.
CCOC(=O)c1c(C)[nH]c(C(=O)NCc2ccco2)c1C	.	.	.	-71	.
COc1ccc(NC(=O)Nc2cnccn2)c(OC)c1	.	.	.	.	.
Cc1ccccc1OCC(=O)Nc1ccc(Cc2ccncc2)cc1	.	.	.	-44	.
COC(=O)COc1ccc2c(c1)O/C(=C\c1ccco1)C2=O	.	.	.	.	.
COC(=O)c1nc(Cl)c(Cl)c(N)c1Cl	.	.	.	-31	.
Cc1ccsc1/C=C/C(=O)O	.	.	.	.	.
Cn1c(=O)oc2cc(S(=O)(=O)N3CCC(C(=O)NCC4COc5ccccc5O4)CC3)ccc21 (configuration not stated)	.	.	.	-35	.
CCOc1nc(C)ccc1-c1noc(CC)n1	.	.	.	-38.1	.
Oc1ccccc1CNc1cccc2cccnc12	.	.	.	.	.
COc1ccc(Cl)cc1NC(=O)Nc1cn(C)nc1C	.	.	.	-61	.
CCC(=O)N1CCc2cc(S(=O)(=O)NC(C(=O)NCCc3cccc(C)c3)C(C)C)ccc21 (configuration not stated)	.	.	.	-62	.
CC(C)CCN(C(=O)Cc1ccccc1F)c1c(N)n(Cc2ccccc2)c(=O)[nH]c1=O	.	.	.	-55	.
CCOc1ccc(N(CC(=O)Nc2ccccc2CC)S(=O)(=O)c2c(C)noc2C)cc1	.	.	.	.	.
COCCn1c(SCC(=O)N2CCN(c3ccccc3)CC2)nc2c(c1=O)SC(C)C2 (configuration not stated)	.	.	.	-35	.
CCOc1cc(CNCCc2ccc(S(N)(=O)=O)cc2)ccc1OCC(=O)NC(C)(C)C	.	.	.	.	.
Cc1ccc(NC(=O)N2C3CCCC2CC(NC(=O)C2CC2)C3)cc1 (configuration not stated)	30	.	.	.	.
Cn1c(N)c(C(=O)N/N=C/c2ccccc2)sc1=S	36	.	.	.	.
CC(C)Oc1ccc(CNC(=O)c2ccc(CS(=O)Cc3ccccc3Cl)o2)cc1 (configuration not stated)	.	.	.	.	.
COC(=O)Nc1ccc(Cc2ccncc2)cc1	.	.	.	.	.
CCc1ccc(CNC(=O)CSc2cc(=O)n(C)c3ccc(Cl)cc23)cc1	.	.	.	.	.
Cc1ccc(N(CC(=O)N2CCN(c3cccc(C)c3C)CC2)S(=O)(=O)c2c(C)nn(C)c2C)cc1	.	.	.	-43	.
Cc1cc(NC(=O)c2cccs2)no1	.	.	.	.	.
COc1ccc(S(=O)(=O)N(CCc2ccccc2)CC(=O)NCc2ccccc2)cc1OC	.	.	.	.	.
Oc1ccc(C2CNCc3sccc32)cc1O (configuration not stated)	.	92	.	-96	.
Cc1ncc([N+](=O)[O-])n1CCOC(=O)NC(Nc1ccc(F)cc1)C(Cl)(Cl)Cl (configuration not stated)	.	.	.	.	.
